Test system: Vero E6 infected with SARS-CoV-2
Assay: inhibition of SARS-CoV-2 cytopathic effect; higher = more antiviral protection, active = above 15
Details: 48 h

Measured: inhibition of SARS-CoV-2 cytopathic effect

COC(=O)N[C@@H](C)CNc1nccc(-c2cn(C(C)C)nc2-c2cc(Cl)cc(NS(C)(=O)=O)c2F)n1 [Encorafenib (LGX818)]
inactive: 1 nM 0.31% | 8.33 nM 0.31% | 100 nM 2.88% | 833.33 nM 6.46% | 10000 nM -1.13%

CC(C)Cn1cnc2c1c(=O)n(C)c(=O)n2C [isbufylline]
inactive: 1 nM -1.81% | 8.33 nM 0.75% | 100 nM 0.2% | 833.33 nM -0.05% | 10000 nM 1.65%

O=C(CCCCCCC(=O)Nc1ccccc1)NO [vorinostat]
inactive: 1 nM -0.07% | 8.33 nM 0.67% | 100 nM -0.77% | 833.33 nM -5.85% | 10000 nM -23.6%

CC(=O)Oc1cc2c(s1)CCN(C(C(=O)C1CC1)c1ccccc1F)C2 (stereo not given) [prasugrel]
inactive: 1 nM 2.32% | 8.33 nM 1.62% | 100 nM 0.43% | 833.33 nM 2.1% | 10000 nM -0.82%

CN1C(=O)CC(C)(c2ccccc2)C1=O (stereo not given) [methsuximide]
inactive: 1 nM -1.1% | 8.33 nM 0% | 100 nM 1.03% | 833.33 nM 0.88% | 10000 nM -0.14%

Cc1ccc(C(=O)Nc2ccc(CN3CCN(C)CC3)c(C(F)(F)F)c2)cc1C#Cc1cnc2cccnn12 [ponatinib]
inactive: 1 nM 0.65% | 8.33 nM 1.8% | 100 nM 5.2% | 833.33 nM 1.27% | 10000 nM -10.9%

COc1cc(NS(=O)(=O)c2ccc(N)cc2)ncn1 [sulfamonomethoxine]
inactive: 1 nM 0.65% | 8.33 nM 1.44% | 100 nM -1.17% | 833.33 nM 1.1% | 10000 nM 1.17%

CC1C=CC=CCCC=CC=CC=CC=CC(OC2OC(C)C(O)C(N)C2O)CC2OC(O)(CC(O)C(O)CCC(O)CC(O)CC(O)CC(=O)OC(C)C(C)C1O)CC(O)C2C(=O)O (stereo not given) [nystatin]
inactive: 1 nM 0.06% | 8.33 nM -1.74% | 100 nM -1.14% | 833.33 nM -1.11% | 10000 nM 3.99%

CCN(CC)Cc1ccc2cc(COC(=O)Nc3ccc(C(=O)NO)cc3)ccc2c1 [givinostat]
inactive: 1 nM -2.85% | 8.33 nM -0.88% | 100 nM -5.68% | 833.33 nM -19.8% | 10000 nM -29.6%

CC[C@H](Nc1ncnc2[nH]cnc12)c1nc2cccc(F)c2c(=O)n1-c1ccccc1 [idelalisib]
inactive: 1 nM -1.64% | 8.33 nM 2.2% | 100 nM 1.98% | 833.33 nM 3.57% | 10000 nM -3.36%

N#Cc1ncccn1 [2-cyanopyrimidine]
inactive: 1 nM 4.29% | 8.33 nM 5.63% | 100 nM 4.71% | 833.33 nM 6.33% | 10000 nM 4.34%

O=C1c2c(O)cc(O)cc2O[C@H](c2cc(O)c(O)c(O)c2)[C@H]1O [dihydromyricetin]
inactive: 1 nM 2.39% | 8.33 nM 3.54% | 100 nM 1.66% | 833.33 nM 1.69% | 10000 nM -1.52%

Cc1c(NC(=O)c2cccnc2)c(=O)n(-c2ccccc2)n1C [nifenazone]
inactive: 1 nM -4.14% | 8.33 nM 0.87% | 100 nM 1.34% | 833.33 nM -1.46% | 10000 nM 0.61%

CCOC(=O)C1=C(C)NC(C)=C(C(=O)OCC)C1c1ccccc1/C=C/C(=O)OC(C)(C)C [lacidipine]
inactive: 1 nM 2.1% | 8.33 nM -0.72% | 100 nM 0.07% | 833.33 nM 3.01% | 10000 nM 3.85%

C=CC[C@@H]1/C=C(\C)C[C@H](C)C[C@H](OC)[C@H]2O[C@@](O)(C(=O)C(=O)N3CCCC[C@H]3C(=O)O[C@H](/C(C)=C/[C@@H]3CC[C@@H](O)[C@H](OC)C3)[C@H](C)[C@@H](O)CC1=O)[C@H](C)C[C@@H]2OC [tacrolimus]
inactive: 1 nM 0.97% | 8.33 nM 1.42% | 100 nM 2.56% | 833.33 nM 1.67% | 10000 nM 1.14%

CC(=O)O[C@]1(C(C)=O)CC[C@H]2[C@@H]3C=C(C)C4=CC(=O)CC[C@@H]4[C@H]3CC[C@@]21C [nomegestrol-acetate]
inactive: 1 nM -1.8% | 8.33 nM -1.93% | 100 nM 0.03% | 833.33 nM 1.28% | 10000 nM -2.55%

N=C(N)NC(=N)NCCc1ccccc1 [phenformin]
inactive: 1 nM -3.22% | 8.33 nM 0.38% | 100 nM -2.7% | 833.33 nM -2.58% | 10000 nM -5.63%

CNC(=O)c1ccccc1Sc1ccc2c(/C=C/c3ccccn3)n[nH]c2c1 [axitinib]
inactive: 1 nM -0.21% | 8.33 nM -0.79% | 100 nM 0.55% | 833.33 nM 2.32% | 10000 nM 0.23%

CN(C)/C=N/c1c(I)cc(I)c(CCC(=O)O)c1I [iopodic-acid]
inactive: 1 nM -3.57% | 8.33 nM 0.15% | 100 nM -0.76% | 833.33 nM 0.26% | 10000 nM -2.24%

OC[C@H]1O[C@@H](n2cnc3c(NC4CCCC4)nc(Cl)nc32)[C@H](O)[C@@H]1O [2-chloro-N6-cyclopentyladenosine]
inactive: 1 nM -3.44% | 8.33 nM 0.41% | 100 nM 2.9% | 833.33 nM 2.35% | 10000 nM -0.77%

O=C(O)c1ccc2c(c1)C(=O)N(c1cccc(Oc3ccc([N+](=O)[O-])cc3)c1)C2=O
inactive: 1 nM 1.34% | 8.33 nM 0.95% | 100 nM 0.59% | 833.33 nM 1.36% | 10000 nM -0.65%

CN(C)C(=O)CCSC(SCCC(=O)O)c1cccc(/C=C/c2ccc3ccc(Cl)cc3n2)c1 (stereo not given)
inactive: 1 nM -1.06% | 8.33 nM -1.39% | 100 nM 3.57% | 833.33 nM 1.55% | 10000 nM 5.11%

CN(C)CC/C=C1/c2ccccc2Sc2ccc(Cl)cc21 [chlorprothixene]
inactive: 1 nM 5.54% | 8.33 nM 3.98% | 100 nM -4.95% | 833.33 nM -3.59% | 10000 nM -1.82%

O=C(O)c1cc(-c2ccc(F)cc2F)ccc1O [diflunisal]
inactive: 1 nM 1.75% | 8.33 nM -3.3% | 100 nM 2.12% | 833.33 nM 1.36% | 10000 nM 0.19%

O=C(O)c1cc(=O)c2ccccc2o1 [chromocarb]
inactive: 1 nM -1.09% | 8.33 nM -0.13% | 100 nM -0.55% | 833.33 nM 3.21% | 10000 nM -0.51%

O=S(=O)(F)Cc1ccccc1 [phenylmethylsulfonyl-fluoride]
inactive: 1 nM -2.45% | 8.33 nM -1.22% | 100 nM 2.93% | 833.33 nM 0.75% | 10000 nM 1.71%

NCCCCN(Cc1nc2ccccc2[nH]1)[C@H]1CCCc2cccnc21
inactive: 1 nM -0.42% | 8.33 nM -1.96% | 100 nM 0.37% | 833.33 nM -1.81% | 10000 nM 0.08%

NCCCCCNCC12CC3CC(CC(C3)C1)C2
inactive: 1 nM 2.39% | 8.33 nM 1.74% | 100 nM 0.57% | 833.33 nM 2.97% | 10000 nM -1.44%

CC(=O)OCC(=O)[C@@]1(O)CC[C@H]2[C@@H]3CCC4=CC(=O)C=C[C@]4(C)[C@H]3[C@@H](O)C[C@@]21C [prednisolone-acetate]
inactive: 1 nM 0.64% | 8.33 nM 0.57% | 100 nM -0.58% | 833.33 nM -0.51% | 10000 nM 0.26%

CS(=O)(=O)c1ccc(-c2cc(Br)sc2-c2ccc(F)cc2)cc1
inactive: 1 nM 3.29% | 8.33 nM -0.45% | 100 nM -5.25% | 833.33 nM -3.46% | 10000 nM -5.5%

CC1=NN=C(c2ccc(N)cc2)c2cc3c(cc2C1)OCO3
inactive: 1 nM -2.65% | 8.33 nM -5.13% | 100 nM -1.01% | 833.33 nM 2.88% | 10000 nM 0.44%
